Structures can show the parent of a compound that is named as a salt.

This assay has as its system Danio rerio larvae (5 dpf). The experiment in a line: excitability (activity period 17 minus period 16, 1-s interval sound) minus DMSO control (percentage points); higher = more acoustic excitability than DMSO larvae. As to conditions: 10 µM; exposure time: 3 h pre-incubation + 3 h imaging. How it is done:
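Wild-type 5 dpf zebrafish larvae (n=48 per drug, 96-well plates, 28.5 °C) were exposed to Tocris FDA-approved library compounds at 10 µM (0.1% DMSO) for 3 h before and 3 h during imaging. Images were taken every 6 s during visual (moving coloured lines) and acoustic stimuli, and larvae were tracked with the DeepLabCut-based Z-LaP Tracker. Each behavioural measure is the treated-group mean minus the DMSO vehicle control mean (n=844), in percentage points. This mapping covers compounds with 4-character plate codes.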
Take `CN(C)CC/C=C1/c2ccccc2COc2ccc(CC(=O)O)cc21` [Olopatadine hydrochloride]: the excitability was found to be 5.43. For the compound `CC(C)CN(C[C@@H](O)[C@H](Cc1ccccc1)NC(=O)O[C@H]1CO[C@H]2OCC[C@H]21)S(=O)(=O)c1ccc(N)cc1` [Darunavir], the excitability was -0.913. As for `CCOc1nc2cccc(C(=O)O)c2n1Cc1ccc(-c2ccccc2-c2nnn[nH]2)cc1` [Candesartan], the excitability was -3.55. Regarding `COc1cccc2c1C(=O)c1c(O)c3c(c(O)c1C2=O)C[C@@](O)(C(=O)CO)C[C@@H]3O[C@H]1C[C@H](N)[C@H](O)[C@H](C)O1` [Doxorubicin hydrochloride], the excitability stood at 15.5.

With `Cc1nnc(C(C)C)n1C1C[C@H]2CC[C@@H](C1)N2CC[C@H](NC(=O)C1CCC(F)(F)CC1)c1ccccc1` (stereo in doubt) [Maraviroc], the excitability worked out at 6.13. As to `Cc1cc(C2CCCCC2)n(O)c(=O)c1` [Ciclopirox], the excitability amounted to 5.61. `CC(CCc1ccc(O)cc1)NCCc1ccc(O)c(O)c1` (stereo not given) [Dobutamine hydrochloride]: the excitability worked out at 9.03. As to `Nc1nc2[nH]cc(CCc3ccc(C(=O)N[C@@H](CCC(=O)O)C(=O)O)cc3)c2c(=O)[nH]1` [Pemetrexed], the excitability was found to be 2.33. For `Cc1ccc(O)c([C@H](CCN(C(C)C)C(C)C)c2ccccc2)c1` [Tolterodine L-tartrate] the value was 4.8. In the case of `Cn1cnc([N+](=O)[O-])c1Sc1ncnc2[nH]cnc12` [Azathioprine] it was 0.781; in that of `CCOC(=O)c1ncn2c1CN(C)C(=O)c1cc(F)ccc1-2` [Flumazenil], 2.65; in that of `NC(=O)N1c2ccccc2C=Cc2ccccc21` [Carbamazepine], 1.07.

For the compound `CC(C)C(=O)Nc1ccc([N+](=O)[O-])c(C(F)(F)F)c1` [Flutamide], the excitability was -5.48. On to `OCCOCCN1CCN(C2=Nc3ccccc3Sc3ccccc32)CC1` [Quetiapine hemifumarate], for which the excitability came to 9.04.

In the case of `COc1ccc(-c2ccc3cc(C(=O)O)ccc3c2)cc1C12CC3CC(CC(C3)C1)C2` [Adapalene], the excitability was determined as 0.726. Turning to `CO[C@H]1/C=C/O[C@@]2(C)Oc3c(C)c(O)c4c(O)c(c5c(nc6cc(C)ccn65)c4c3C2=O)NC(=O)/C(C)=C\C=C\[C@H](C)[C@H](O)[C@@H](C)[C@@H](O)[C@@H](C)[C@H](OC(C)=O)[C@@H]1C` [Rifaximin], the excitability was found to be 5.77.

Turning to `Nc1ccn([C@@H]2O[C@H](CO)[C@@H](O)C2(F)F)c(=O)n1` [Gemcitabine hydrochloride], the excitability stood at 1.87. Turning to `Cc1c(-c2ccc(O)cc2)n(Cc2ccc(OCCN3CCCCCC3)cc2)c2ccc(O)cc12` [Bazedoxifene acetate], the excitability is 15.4. In the case of `CN1CC[C@@H](NC(=O)Nc2ccc(C#N)cc2)C[C@@H]1c1nc2ccccc2[nH]1` it was 6.95; in that of `CCCCC1=NC2(CCCC2)C(=O)N1Cc1ccc(-c2ccccc2-c2nnn[nH]2)cc1` [Irbesartan], -0.258; in that of `COc1c(C)c2c(c(O)c1C/C=C(\C)CCC(=O)O)C(=O)OC2` [Mycophenolic acid], 1.48. In the case of `CCCN(CCc1cccs1)[C@H]1CCc2c(O)cccc2C1` [Rotigotine hydrochloride] it was 13.6. In the case of `COc1cc2ncnc(Nc3ccc(F)c(Cl)c3)c2cc1OCCCN1CCOCC1` [Iressa] it was 19.5. On to `Nc1cccc2c1CN(C1CCC(=O)NC1=O)C2=O` (stereo not given) [Lenalidomide], for which the excitability was -1.97. For `CC/C(=C(\c1ccccc1)c1ccc(OCCN(C)C)cc1)c1ccccc1` [Tamoxifen citrate], the excitability was determined as 4.81. Take `C/C(O)=C(\C#N)C(=O)Nc1ccc(C(F)(F)F)cc1` [Teriflunomide]: the excitability came out at 9.34.

For `CC(C)c1nc(N(C)S(C)(=O)=O)nc(-c2ccc(F)cc2)c1/C=C/[C@@H](O)C[C@@H](O)CC(=O)O` [Rosuvastatin calcium], the excitability is -2.24. As for `O=C(Nc1c(Cl)cncc1Cl)c1ccc(OC(F)F)c(OCC2CC2)c1` [Roflumilast], the excitability was 13.4. Consider `CN1CCN(CCCN2c3ccccc3Sc3ccc(Cl)cc32)CC1` [Prochlorperazine dimaleate], for which the excitability was determined as 27.2. For `CC#C[C@]1(O)CC[C@H]2[C@@H]3CCC4=CC(=O)CCC4=C3[C@@H](c3ccc(N(C)C)cc3)C[C@@]21C` [Mifepristone], the excitability is 5.63.

With `CC(c1cc2ccccc2s1)N(O)C(N)=O` (stereo not given) [Zileuton], the excitability turned out to be 6.27. Consider `CC(=O)S[C@@H]1CC2=CC(=O)CC[C@]2(C)[C@H]2CC[C@@]3(C)[C@@H](CC[C@@]34CCC(=O)O4)[C@H]12` [Spironolactone], for which the excitability came to 3.91.

As to `Cc1nc(-c2ccc(OCC(C)C)c(C#N)c2)sc1C(=O)O` [Febuxostat], the excitability was -0.805.

For `CN1CCC[C@@H]1Cc1c[nH]c2ccc(CCS(=O)(=O)c3ccccc3)cc12` [Eletriptan hydrobromide], the excitability is 6.84.

Consider `CCOc1nc2cccc(C(=O)O)c2n1Cc1ccc(-c2ccccc2-c2noc(=O)[nH]2)cc1` [Azilsartan], for which the excitability came out at 4.01. In the case of `O=C(c1ccc(OCCN2CCCCC2)cc1)c1c(-c2ccc(O)cc2)sc2cc(O)ccc12` [Raloxifene hydrochloride], the excitability came to 9.77. Turning to `Cc1cccc(C)c1OCC(C)N` (stereo not given) [Mexiletine hydrochloride], the excitability worked out at 3.31. Consider `O=C(O[C@@H]1C[C@@H]2C[C@H]3C[C@H](C1)N2CC3=O)c1c[nH]c2ccccc12` [Dolasetron mesylate], for which the excitability stood at 10.3. For `CCOC(=O)[C@H](CCc1ccccc1)N[C@H]1CCc2ccccc2N(CC(=O)O)C1=O` [Benazepril hydrochloride], the excitability came out at 0.927. `Clc1ccccc1C(c1ccccc1)(c1ccccc1)n1ccnc1` [Clotrimazole]: the excitability turned out to be 11.3.

The values above are taken from the supplement of paper PMC9950053.
